Measurements: ChEMBL document CHEMBL4513216, “Probing the Open Global Health Chemical Diversity Library for Multistage-Active Starting Points for Next-Generation Antimalarials” (ACS Infect Dis, 2020)
Screen size: about 68,000 compounds; about 2,700 (4%) showed an effect of 50% or more. What follows is part of a selection rich in strong results, with near analogues and random picks from the rest.

tested on: Plasmodium berghei; test: Screen against P. berghei liver stage (PbLuc), transformed with Luciferase, at 2uM; format: functional, HepG2; settings: tested at 2 uM

| SMILES | INHIBITION [%] |
| --- | --- |
| CC(C)CS(=O)(=O)N1C[C@@H]2C[C@H](C(=O)N3CCN(C)CC3)[C@H](C1)O2 | -26.46 |
| Cc1cc(C)n2ncc(CN3CCC(n4cc(CCO)nn4)CC3)c2n1 | 31.51 |
| CC(C)N1CCC(C(=O)N2CCC(C(O)c3nccn3C)CC2)CC1 (configuration not stated) | 6.4 |
| Cc1ccsc1CNC(=O)CSc1nnc[nH]1 | 5.98 |
| Cc1ccc(CN2C[C@H](OCC3CCN(C)CC3)[C@H]3COC[C@H]32)o1 | -14.64 |
| CN(C[C@H]1CN2CC[C@H]1C[C@@H]2CNC(=O)c1ccco1)c1ccccc1 | 65.7 |
| CC(C)=CCN1C[C@@H]2CC[C@H]1CN(Cc1coc(C)n1)C2 | -60.75 |
| COc1cccc2c1OCC(C(=O)N(C)CCCc1cnn(C)c1)C2 (configuration not stated) | 27.75 |
| CC(NCc1ccsc1)c1ccc(OCc2nccn2C)cc1 (configuration not stated) | 24.05 |
| Cc1cc(CN2CCC(CNC(=O)Cc3ccc(F)cc3)C2)[nH]n1 (configuration not stated) | -73.43 |
| CCOCCCC(=O)NS(=O)(=O)c1ccc(C)s1 | 23.64 |
| CC(C)CN(C)Cc1c[nH]nc1-c1ccc(F)cc1F | -22.69 |
| O=C(C1CC1)N1CCC2(CCN2Cc2ccc(F)cc2)C1 (configuration not stated) | 31.52 |
| Cn1ncc2c1CCCC2NCc1cccc(C(F)(F)F)c1 (configuration not stated) | 13.24 |
| CCOc1ncccc1C(=O)N1CCCC(c2nccn2CCOC)C1 (configuration not stated) | -32.59 |
| COc1ccc(CNC(=O)NC(C)(CO)C2CC2)c(C(F)(F)F)c1 (configuration not stated) | -16.93 |
| Cc1cc(NCCS(C)(=O)=O)nc2ccccc12 | -0.6 |
| COc1ccc2[nH]cc(CCNC(=O)C3CCCN(C(C)=O)C3)c2c1 (configuration not stated) | 13.65 |
| CC1=N[C@@]2(CC[C@@H]3CN(CC(=O)N(C)C)C[C@@H]32)C(=O)N1CC1CC1 | -25.29 |
| CC(C)CCN1CC2(CCCN(C(=O)CNC(=O)N(C)C)C2)CCC1=O (configuration not stated) | 58.03 |
| CN(CCOCC1CC1)C(=O)Nc1ccc([S+](C)[O-])cc1 (configuration not stated) | -88.39 |
| COCCC1COC2(CCN(C(=O)c3ccsc3)CC2)C1 (configuration not stated) | 56.71 |
| Cc1ccc(F)cc1NC(=O)CCn1cncn1 | 5.31 |
| O=C(CS(=O)(=O)Cc1ccccc1)NCc1ccccc1F | 50.59 |
| c1cncc(-c2ncnc3c2CCN(Cc2cccs2)CC3)c1 | 24.42 |
| O=C(NCC1CCOCC1)c1cc(-c2ccncc2)c2cnccc2n1 | 10.89 |

| SMILES | INHIBITION [%] |
| --- | --- |
| Cc1nc2cc(O)nn2c(C)c1CCC(=O)NCc1cc(Br)cs1 | 15.28 |
| CCC(CO)N(Cc1ccco1)Cc1c(C)nn(C)c1Cl (configuration not stated) | -10.67 |
| CCCC(N)CNS(=O)(=O)Cc1cccc(C#N)c1 (configuration not stated) | 22.07 |
| CN(C)C(=O)NC1COC2(CCN(Cc3ccccc3)CC2)C1 (configuration not stated) | 0.14 |
| Cc1nc(C)c(C(=O)N2CCc3c(C)cccc32)o1 | 43.28 |
| CCOCCN1CCc2cncnc2C1 | 31.51 |
| CN1CCC2(C=C(C(=O)N(C)C)c3ccccc32)CC1 | -10.89 |
| c1cc2nccc(CC3CCCN(Cc4c[nH]cn4)CC3)c2cn1 (configuration not stated) | -0.83 |
| CS(=O)(=O)N1CCOCC2(CN(Cc3ccc(F)cc3)CCO2)C1 (configuration not stated) | -64.46 |
| Cc1cnc(N2C[C@H]3CN(Cc4csc(C)n4)C(=O)[C@H]3C2)nc1 | 22.18 |
| C/C(NC(=O)c1cccs1)=C1\C(=O)C[C@@H]2[C@H]1C2(C)C | 21.57 |
| c1csc(CN2Cc3nccn3CC(Cn3cncn3)C2)n1 (configuration not stated) | -43.55 |
| CCc1nc(C2CCCN2Cc2ccno2)no1 (configuration not stated) | -62.13 |
| CS(=O)(=O)NCC1CCCN(c2ccc(C#N)cn2)C1 (configuration not stated) | -0.3 |
| CN(Cc1ccccc1)C(=O)[C@@H]1Cc2[nH]cnc2CN1C | 4.59 |
| Cc1ccc(C)c(OC(C)C(=O)NCCNc2cccnc2)c1 (configuration not stated) | 33.36 |
| CC(O)CNC(=O)CCc1nc2ncccc2[nH]1 (configuration not stated) | 17.33 |
| OCCOCCN1CCCC1c1cccc(Cl)c1 (configuration not stated) | -17.64 |
| CN1CCCC2(CC1)CCN(C(=O)CCc1ccccc1F)CC2 | 50.59 |
| CCN1CC2(CC1=O)CN(C(C)=O)CCN(S(=O)(=O)CC)C2 (configuration not stated) | -161.57 |
| CCC(CC)CN1C[C@@H]2OCCN(Cc3cnn(C)c3)[C@@H]2C1 | 56.78 |
| CC(C)C(NC(=O)Cn1ccc(=O)n(C)c1=O)c1ccc(F)cc1 (configuration not stated) | -56.99 |
| CCc1nnc2n1CCN(C(=O)C(C)Oc1ccc(C#N)cc1)C2 (configuration not stated) | 10.77 |
| Cc1nc(N(C)C)nc2c1COCC21CCN(CC2CC2)C1 (configuration not stated) | -54.51 |
| CCc1nc(CN(C)c2nccc(N3CCCC(O)C3)n2)no1 (configuration not stated) | 11.38 |
| COc1cccc(SCCCn2cnc3c(N)ncnc32)c1 | 52.19 |

| SMILES | INHIBITION [%] |
| --- | --- |
| Cc1oc(-c2ccco2)nc1CN1CCCC(Cn2cncn2)C1 (configuration not stated) | 43.7 |
| CC(C)CN1CCC2(CCN(CC3CC3)CC2)C1=O | 16.25 |
| COCc1nc2cc(NCc3ncc[nH]3)ccc2o1 | 12.94 |
| NCCO[C@H]1C[C@@H](O)C12CCN(Cc1c(F)cccc1F)CC2 | 2.9 |
| CN1CCCN(C(=O)NCCNc2cnccn2)CC1 | 12.88 |
| CC(Cn1ccnc1)NC(=O)N(C)Cc1ccsc1 (configuration not stated) | 26.85 |
| CC(NCc1cn(CCC(N)=O)c2ccccc12)c1nncn1C (configuration not stated) | -81.84 |
| CCn1ccnc1CN1CCCN(C(=O)COC2CCCCC2)CC1 | -2.87 |
| CNS(=O)(=O)CCCN1CCCCCC1c1ccc(C)o1 (configuration not stated) | 60.13 |
| CC(C)NS(=O)(=O)c1cc(C(=O)O)cc(-c2ccc3c(c2)OCO3)c1 | -12.67 |
| CC(C)c1nc(C2CCCN(C(=O)CCn3cncn3)C2)no1 (configuration not stated) | 64.16 |
| COCCOc1ncccc1C(=O)N1CCCC1Cn1cc(C)cn1 (configuration not stated) | -17.31 |
| COC(=O)c1ccc2ccn(CC3CCCO3)c(=O)c2c1 (configuration not stated) | 52.21 |
| Cc1noc2nc(C3CCCN(Cc4ccncc4)C3)cc(C(F)F)c12 (configuration not stated) | 63.66 |
| CCS(=O)(=O)N1CCC2(CCCN(Cc3ccc(F)c(F)c3)C2=O)C1 (configuration not stated) | 50.59 |
| O=C(c1ccno1)N1CCO[C@]2(CCC[C@@H]2COCc2ccncc2)C1 | 64.99 |
| O=C1NCCN2CCN(C(=O)NCCc3ccccc3)CC12 (configuration not stated) | 33.48 |
| CCc1nnc(SCC(=O)N2CCc3[nH]nc(C4CCC4)c3C2)o1 | 66.4 |
| COc1ncccc1CN1CCn2c(Cn3cncn3)cnc2C1 | -47.72 |
| O=C(c1ccc2c(c1)COC2)N1CCC(Nc2cccnn2)CC1 | 31.19 |
| CN1CCN(C(=O)CCc2cc(Br)cs2)CC1 | 72.05 |
| c1ccc(CN2Cc3[nH]nc(COCC4CC4)c3C2)nc1 | 28.5 |
| CCC(=O)N1CCC(c2ncc3c(n2)CCNC3)CC1 | 95.75 |
| Cc1ccc(C(=O)N2C[C@H]3CCC[C@@]3(COCC3CCOCC3)C2)o1 | -35.36 |
| CCc1ccc(CN2CCC3(CCCN(C(=O)N(C)C)C3)C2)o1 (configuration not stated) | 1.08 |
| N#Cc1ccccc1N1CC2(CCCCN2CC2CC2)CC1=O (configuration not stated) | -47.71 |

| SMILES | INHIBITION [%] |
| --- | --- |
| O=C(Cc1n[nH]c2ccccc12)N1CCCC1Cn1cccn1 (configuration not stated) | -36.73 |
| O=C(Cc1cccnc1)N1CCCC(n2cncn2)C1 (configuration not stated) | -7.82 |
| CC(CNC(=O)N1CCNC(=O)CC1)Cc1cccs1 (configuration not stated) | 57.59 |
| CC(Cn1ccnc1)NC(=O)NCCc1ccc2c(c1)OCCO2 (configuration not stated) | -14.3 |
| NC(=O)c1cc(-n2cc(-c3cccc(C(=O)O)c3)cn2)cs1 | 29.13 |
| CN1CCN(C(=O)c2cccn2C)c2ccccc2C1 | -9.98 |
| CSc1ccc(-c2nc(CN3CCC(NC(C)=O)CC3)c(C)o2)cc1 | -11.37 |
| Cc1cnn(CC(C)NCc2ccccc2OCc2cccnc2)c1 (configuration not stated) | 50.05 |
| CCCC(C)NC(=O)CCN1C(=O)CCc2cc(F)ccc21 (configuration not stated) | 6.92 |
| O=C(NCc1ccccc1)C1CN(c2ccccn2)CCO1 (configuration not stated) | 82.2 |
| Cc1cc(C(=O)N2C[C@@H]3C(CN(C)CCCn4cccn4)[C@@H]3C2)c(C)o1 (some centres not stated) | -6.53 |
| COc1nccc(N2CC[C@H](N3CCOCC3)[C@H](CCCO)C2)c1C#N | -47.16 |
| Cc1ccc(C(=O)N2CCC(Oc3cccc(C)c3C)CC2)c(=O)[nH]1 | 7.64 |
| Cc1ccc(CN(Cc2ccccn2)C(=O)[C@H]2CC[C@@H](N)C2)s1 | 26.74 |
| COCCN1CCN(C(=O)c2ccc(C)cc2F)[C@H]2CS(=O)(=O)C[C@H]21 | 32.26 |
| O=C(Cn1cnc(NC(=O)CC2CCCC2)n1)NCc1ccccc1 | 67.59 |
| CC(C)Cc1nc(CN2CCOC(Cn3cncn3)C2)no1 (configuration not stated) | 40.17 |
| COC(=O)C(CCSC)NC(=O)Cc1c(C)nn(-c2ccccc2)c1C (configuration not stated) | -60.22 |
| CNC(=O)c1cccnc1NCc1ccc(Cn2ccnc2)cc1 | 71.57 |
| COc1ccc(OC2CCN(C(=O)CCc3n[nH]c(C)n3)CC2)cc1 | -2.77 |
| Cc1ccccc1N1CCN(C(=O)CC(C)C)CC1 | 56.49 |
| CCN1CCC2(CC1)CC(NCc1cccs1)c1ccccc1O2 (configuration not stated) | -5.2 |
| Cc1ccc(NS(=O)(=O)C=c2[nH]c(=O)n3cccc3c2=O)cc1 | -68.56 |
| CC(C)Oc1ncc(C(=O)N2CCC(NC(=O)C3CC3)CC2)cc1Cl | -58.69 |
